A selection: hits, their analogues and other compounds. The true share with any hit is near 5.8%.
KB-3-1 tox: qHTS assay for MDR1-selective chemotherapeutics: Primary screen using the parental adenocarcinoma cell KB-3-1 | KB-3-1 viability, CellTiter-Glo ATP luminescence, 72 h | Potency, µM (doses to about 46.1 µM), most hits filed as cytotoxic | 400,000 compounds, 1.4% hits; further: nearly all actives have a fitted effect of over 60% in size
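72 h, 37 °C compound treatment of KB-3-1 parental cells; CellTiter-Glo added, 10 min, luminescence read. Data corrected against DMSO-only plates and normalized before curve fitting.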
PINK1 expr mod: A Quantitative High throughput Screen to Identify Chemical Modulators of PINK1 Expression. PINK1 immunofluorescence, high-content cytometry, 24 h. AID 624263, 2012. 410,000 compounds, 0.2% hits. Potency, µM (series often up to 76.6 µM), actives largely listed as activators; active means well fitted activation curve with a large enough effect; inconclusive means small, poorly fitted or top-dose-only effect; cell line not stated here; further: nearly all actives have a fitted effect of over 65% in size
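Stable cell line treated 24 h with compounds at 5 concentrations (CCCP controls), then fixed and immunostained for PINK1 plus nuclear and cell stains; PINK1 immunofluorescence quantified by laser-scanning microplate cytometry.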
ALOX12 inh: Primary qHTS assay for inhibitors of human arachidonate 12S-lipoxygenase (ALOX12): Round 2. Polyunsaturated fatty acid lipoxygenase ALOX12 (Homo sapiens), P18054. purified 12hLO, xylenol orange hydroperoxide absorbance. Potency, µM (series often up to 108 µM), actives largely listed as inhibitors. 580,000 compounds, 1.1% hits. AID 1671190, 2021
Target sequence (P18054 whole entry, looked up): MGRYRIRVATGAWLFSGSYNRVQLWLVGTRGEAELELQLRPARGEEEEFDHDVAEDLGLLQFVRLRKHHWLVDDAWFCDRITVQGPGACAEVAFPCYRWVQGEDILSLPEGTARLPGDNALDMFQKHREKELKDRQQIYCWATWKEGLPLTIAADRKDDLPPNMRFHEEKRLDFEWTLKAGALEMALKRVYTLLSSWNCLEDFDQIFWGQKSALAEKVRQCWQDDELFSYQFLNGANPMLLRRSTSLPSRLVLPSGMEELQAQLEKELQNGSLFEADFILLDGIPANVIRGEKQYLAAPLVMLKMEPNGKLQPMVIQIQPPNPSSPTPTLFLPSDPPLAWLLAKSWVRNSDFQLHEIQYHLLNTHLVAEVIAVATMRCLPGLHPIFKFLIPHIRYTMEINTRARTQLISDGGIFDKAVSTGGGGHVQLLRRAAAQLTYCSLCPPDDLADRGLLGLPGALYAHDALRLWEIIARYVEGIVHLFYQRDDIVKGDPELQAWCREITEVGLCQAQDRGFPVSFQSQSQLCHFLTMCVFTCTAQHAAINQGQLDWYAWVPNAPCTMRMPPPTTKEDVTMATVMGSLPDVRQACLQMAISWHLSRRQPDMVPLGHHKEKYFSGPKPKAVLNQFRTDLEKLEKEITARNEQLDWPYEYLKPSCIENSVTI
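Hydroperoxide product was detected by ferrous iron/xylenol orange as the 573 to 405 nm absorbance ratio. Arachidonic acid at 40 uM (final) was turned over for 30 min at room temperature by 150 nM human 12hLO, pH 7.0 Hepes buffer, after 15 min compound preincubation.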
KB-V1 cytotox: qHTS assay for MDR1-selective chemotherapeutics: Primary screen using the drug-selected MDR subline cells KB-V1 | KB-V1 MDR cells viability, CellTiter-Glo, 72 h | Potency, µM (doses to about 46.1 µM), usual class: cytotoxic | 400,000 compounds, 3.4% hits; further: nearly all actives have a fitted effect of over 60% in size
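Cytotoxicity via CellTiter-Glo luminescence after 72 h compound exposure at 37 degrees C. Cells: drug-selected KB-V1 line, DMEM phenol-red free plus 10% FBS. Compounds tested at multiple concentrations; normalized data fitted to concentration-effect curves.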
MCF10A rereplic: A quantitative high throughput screen for small molecules that induce DNA re-replication in MCF 10a normal breast cells; MCF 10A DNA re-replication, Hoechst nuclear intensity, 48 h; 350,000 compounds, 2.9% hits; Potency, µM (top dose mostly 46.1 µM), hits mostly activators; AID 624296, 2012; further: nearly all actives have a fitted effect of over 50% in size
SW480 rereplic: A quantitative high throughput screen for small molecules that induce DNA re-replication in SW480 colon adenocarcinoma cells | SW480 DNA re-replication, Hoechst DNA content imaging, 48 h | Potency, µM (titrated, usually from 46.1 µM), most hits filed as activators | 340,000 compounds, 1.8% hits | AID 624297, 2012; further: nearly all actives have a fitted effect of over 55% in size
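Readout is total intensity of Hoechst-stained nuclei, excited at 405 nm and collected at 500-530 nm. Compound treatment lasted 48 hr at 37 C in 5% CO2 before staining.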
Hits are given with their value; [ ] = dose if it differs, or a comment. Unless noted, the call rests on the fitted dose curve; in most records, active means well fitted curve in the direction sought with a large enough effect; inconclusive means small, poorly fitted or top-dose-only effect, or another doubt; inactive means no such curve, though single readings can be large; an effect the other way counts as inactive or inconclusive.

Results for O=C/C(=C\Nc1ccc(Br)cc1)c1nc2ccccc2o1 ?
KB-3-1 tox: inactive; PINK1 expr mod: inactive; ALOX12 inh: inactive; KB-V1 cytotox: inactive; MCF10A rereplic: inactive; SW480 rereplic: inactive

Results for CC(C(=O)NCC1CCCO1)N(C(=O)c1snc(C(N)=O)c1N)c1cccc(F)c1 (stereo unspecified) ?
KB-3-1 tox: inactive; PINK1 expr mod: inactive; ALOX12 inh: inactive; KB-V1 cytotox: 12µM; MCF10A rereplic: inactive; SW480 rereplic: inactive

What do the screens show for `O=C(Nc1nc(-c2ccco2)c(-c2ccco2)s1)c1cnccn1`?
KB-3-1 tox: inactive; PINK1 expr mod: inactive; ALOX12 inh: inconclusive; KB-V1 cytotox: 2.06µM; MCF10A rereplic: inactive; SW480 rereplic: inactive

How did O=C1c2ccccc2NC(c2cnc3ccccc3n2)N1c1ccccc1 (stereo unspecified) do in these assays?
ALOX12 inh: inactive

Results for Cc1cc(C)c2ccc3c(C)c(C)nc3c2[nH]1 ?
KB-3-1 tox: inconclusive; PINK1 expr mod: inactive; ALOX12 inh: inactive; KB-V1 cytotox: 16µM; MCF10A rereplic: 21µM; SW480 rereplic: inconclusive

How did Cc1ccc(NC(=S)N/N=C/c2ccc([N+](=O)[O-])s2)cc1 do in these assays?
KB-3-1 tox: inconclusive; PINK1 expr mod: inconclusive; ALOX12 inh: inconclusive; KB-V1 cytotox: inconclusive; MCF10A rereplic: 10.3µM; SW480 rereplic: 6.51µM

How did N=C(N)SCc1cn(-c2ccccc2)nc1-c1ccc(Br)cc1 do in these assays?
KB-3-1 tox: inconclusive; PINK1 expr mod: inactive; ALOX12 inh: inconclusive; KB-V1 cytotox: 18µM; MCF10A rereplic: inconclusive; SW480 rereplic: inactive

Results for O=C(CSc1nnc(Cn2nnc3ccccc32)o1)N(Cc1ccc(Cl)cc1)c1ccccc1 ?
KB-3-1 tox: 13µM; PINK1 expr mod: inactive; ALOX12 inh: inactive; KB-V1 cytotox: inactive; MCF10A rereplic: inactive; SW480 rereplic: inactive

How did COc1cc2c(cc1OC)CN(C(=O)COC(=O)c1cccnc1Nc1ccccc1F)CC2 do in these assays?
ALOX12 inh: inactive

What do the screens show for `O=C(Nc1ccc(OC(=O)c2ccco2)cc1)c1ccco1`?
KB-3-1 tox: inactive; PINK1 expr mod: inactive; ALOX12 inh: inconclusive; KB-V1 cytotox: inactive; MCF10A rereplic: inactive[0.0737 µM]; SW480 rereplic: inactive

What do the screens show for `COc1cc(O)c2c(c1)/C=C/CCC/C(=N\O)CCC[C@H](C)OC2=O`?
ALOX12 inh: inactive

Results for Cc1ccc(C2=[N+]([O-])C(C)(C)C(c3ccc(C)cc3)=[N+]([O-])C2(C)C)cc1 ?
ALOX12 inh: inactive

What do the screens show for `C#Cc1cccc(NC(=O)Cc2cccc(OC)c2)c1`?
ALOX12 inh: inactive

How did COc1ccc(/C=C2\C(=O)c3ccccc3OC2c2ccccc2)cc1 (stereo unspecified) do in these assays?
KB-3-1 tox: inconclusive; PINK1 expr mod: inactive; ALOX12 inh: inactive; KB-V1 cytotox: 7.31µM; MCF10A rereplic: 10.3µM; SW480 rereplic: inconclusive

How did CCC(=O)N1CCN(c2nc3c(s2)CC(C(=O)Nc2ccc(CC)cc2)CC3)CC1 (stereo unspecified) do in these assays?
ALOX12 inh: inactive

Results for CCOC(=O)c1c(NC(=O)Cc2cccs2)sc(C)c1C ?
KB-3-1 tox: inactive; ALOX12 inh: inactive; KB-V1 cytotox: inconclusive; MCF10A rereplic: 3.7µM; SW480 rereplic: inactive

Results for CCOc1ccc(NC(=S)NC23CN4CN(CN(C4)C2)C3)cc1 ?
KB-3-1 tox: inactive; PINK1 expr mod: inactive; ALOX12 inh: inactive; KB-V1 cytotox: inactive; MCF10A rereplic: inactive; SW480 rereplic: inactive

Results for CCCOc1ccc(NC(=O)COc2ccc(F)cc2)c2cccnc12 ?
ALOX12 inh: inactive

What do the screens show for `COc1ccc2c(c1)C1C=CCC1C(c1cc3c(cc1Br)OCO3)N2` (stereo unspecified)?
KB-3-1 tox: inconclusive; PINK1 expr mod: inactive; ALOX12 inh: inactive; KB-V1 cytotox: inactive; MCF10A rereplic: 3.7µM; SW480 rereplic: 9.2µM

What do the screens show for `COc1ccc(/C=C2\Oc3ccccc3C2=O)cc1`?
KB-3-1 tox: inconclusive; PINK1 expr mod: inactive; ALOX12 inh: inconclusive; KB-V1 cytotox: inconclusive; MCF10A rereplic: inactive; SW480 rereplic: inactive

How did C=CCNC1=C2C[C@@H](C)C[C@H](OC)[C@H](O)[C@@H](C)/C=C(\C)[C@H](OC(N)=O)[C@@H](OC)/C=C\C=C(/C)C(=O)NC(=CC1=O)C2=O do in these assays?
MCF10A rereplic: 0.0668µM; SW480 rereplic: inactive

What do the screens show for `CC(=O)Nc1cccc(-c2ccnc3c2CC(C)(C(=O)Nc2ccc(F)c(Cl)c2)O3)c1` (stereo unspecified)?
KB-3-1 tox: inconclusive; PINK1 expr mod: inactive; ALOX12 inh: inactive; KB-V1 cytotox: 20.6µM

Results for Cn1nc(C(F)(F)F)c(C(=O)Nc2ccc(F)cc2F)c1Sc1cccc(C(F)(F)F)c1 ?
KB-3-1 tox: inconclusive; PINK1 expr mod: inactive; ALOX12 inh: inactive; KB-V1 cytotox: 13µM; MCF10A rereplic: inactive; SW480 rereplic: inactive

How did COC(=O)c1cccc(C(=O)NCc2ccccc2)c1 do in these assays?
ALOX12 inh: inactive

Results for COc1cccc(-c2cc(C(F)(F)F)c(C#N)c(=O)[nH]2)c1 ?
KB-3-1 tox: inactive; PINK1 expr mod: inactive; ALOX12 inh: inactive; KB-V1 cytotox: inactive; MCF10A rereplic: 18µM; SW480 rereplic: inactive

What do the screens show for `Nc1nc2ccccc2n1/N=C/c1ccc2c(c1)OCO2`?
KB-3-1 tox: inactive; PINK1 expr mod: inactive; ALOX12 inh: inconclusive; KB-V1 cytotox: inconclusive; MCF10A rereplic: inactive; SW480 rereplic: 21µM

Results for O=C(c1ccc(Br)cc1)c1cc([N+](=O)[O-])ccc1N1CCOCC1 ?
KB-3-1 tox: inactive; PINK1 expr mod: inactive; ALOX12 inh: inactive; KB-V1 cytotox: 4.61µM; MCF10A rereplic: inconclusive; SW480 rereplic: 0.581µM

Results for CCOC(=O)c1sc(Nc2nc(C)cc(C)n2)nc1C ?
KB-3-1 tox: inconclusive; PINK1 expr mod: inactive; ALOX12 inh: inactive; KB-V1 cytotox: 9.2µM; MCF10A rereplic: inconclusive; SW480 rereplic: inconclusive

How did O=C(CN1CCOCC1)NNC(=S)Nc1ccc(Cl)cc1 do in these assays?
KB-3-1 tox: inactive; PINK1 expr mod: inactive; ALOX12 inh: inactive; KB-V1 cytotox: inactive; MCF10A rereplic: inactive; SW480 rereplic: inactive

What do the screens show for `Oc1ccc2c(c1)Oc1ncn3nc(COc4ccccc4)nc3c1C2c1cccnc1` (stereo unspecified)?
ALOX12 inh: inactive
